For 35 compounds, growth results are on record in PubChem BioAssay (NCI).

Compounds without any hit were thinned out: in the full panel of roughly 83,000, 20% have a hit.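 Note: values are percent growth. 100 is the growth of untreated cells, values between 100 and 0 indicate rising inhibition; between -100 and 0 indicates cell death.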 Values without a mark were called inactive. Active and inactive are the calls of the source. How the source made its calls: active means growth percent below 10; inactive means the rest.

The subject of one assay is HT29 colon. Description: NCI-60 one-dose screen, 48 h (100 = growth as untreated, 0 = no growth, -100 = all killed). To be noted: 10 µM unless noted.
Regarding `CCOc1ccc2nc(NC(=O)Nc3ccccc3C)sc2c1`, the growth is 14.9%.
In the case of `CN(c1ccc(Br)cc1)S(=O)(=O)c1ccc(-c2cnc(C3CC3)o2)cc1`, the growth was 11%.
Still for that read-out and setting: the figure for `CCNC(=NCCCN(C)C)N/C(N)=N/c1nc2ccccc2s1` is 69.9%; for `Cc1cc(Cl)cc(NS(=O)(=O)c2ccc(-c3cnc(C4CC4)o3)cc2)c1` it is 10.7%; for `N/C(=N\c1nc2ccc([N+](=O)[O-])cc2s1)C(Cl)(Cl)Cl` it is 30.7%.
As for `CS(=O)c1nccc(-c2c(-c3ccc(F)c(OCCc4ccc(F)cc4)c3)nc3sccn23)n1` (stereo not given), the growth was 7.84% (active).
As to `CN(c1ccc(F)cc1)S(=O)(=O)c1ccc(-c2cnc(C3CC3)o2)cc1`, the growth was 13.9%.
Still for that read-out and setting: the figure for `Cc1cn(-c2cc(NC(=O)c3cncc(C#Cc4cnc5ccc(OCCCS(C)(=O)=O)nn45)c3)cc(C(F)(F)F)c2)cn1` is 16.1%.

Another assay relates to SNB-19 CNS. The assay is described as above. To be noted: 10 µM unless noted.
For `Cc1ccc(NC(=O)N[C@@H](Cc2cc(F)cc(F)c2)C(=O)NC2C(=O)N3CCC[C@H]3C(=O)N3CCCC[C@H]3C(=O)N[C@@H](C)C(=O)N3C[C@H](C)C[C@H]3C(=O)O[C@H]2C)c(F)c1` (stereo not given in full), the growth is 26.3%.
For `COc1ccc(/C=C/C(=O)c2nnn(-c3ccc(C(=O)O)cc3)c2C)cc1OC`, the growth is 96.3%.
For the compound `O=C(Nc1cc(F)cc2cccnc12)c1cnc(N2CCOCC2)cn1`, the growth was 88.6%.
As to `Oc1ccccc1-c1nnc(SCc2ccc(O)c3ncccc23)o1`, the growth is 29.1%.
Take `COc1cc(/C=C2\SC(=O)NC2=O)ccc1OCC(=O)Nc1ccc(C(=O)/C=C/c2cc3ccccc3nc2Cl)cc1`: the growth is 85.6%.
On to `Nc1nc(-c2cccc([N+](=O)[O-])c2)c(N=Nc2ccccc2Cl)s1`, for which the growth is 82%.
For the compound `Oc1ccc(-c2nnc(SCc3ccc(O)c4ncccc34)o2)cc1`, the growth was 12.8%.
On the same count and under the same terms, the figure for `C[C@H]1[C@H](C)CC[C@]2(COC(=O)c3cccnc3)CC[C@]3(C)C(=CC[C@@H]4[C@@]5(C)CCCNC(C)(C)[C@@H]5CC[C@]43C)[C@H]12` is 88.6%; for `O=c1[nH]c2cc(Cl)ccc2n1C1CCN(c2ccc3nnc(Cl)n3n2)CC1` it is 92.6%.
Still for that read-out and setting: the figure for `COc1ccc(N2CCN(C(=O)CSc3ccc(-c4nc5cc(C)c(C)cc5[nH]4)cn3)CC2)cc1` is 87.5%; for `Cc1cc(F)cc(NS(=O)(=O)c2ccc(-c3cnc(C4CC4)o3)cc2)c1` it is 35.2%.
On the same count and under the same terms, the figure for `Oc1ccc(CSc2nnc(-c3ccncc3)o2)c2cccnc12` is 17.6%.
Take `O=C(COc1ccc(/C=C2\SC(=O)NC2=O)cc1)Nc1ccc(C(=O)/C=C/c2cc3ccccc3nc2Cl)cc1`: the growth is 82%.
Regarding `O=C(Nc1cccc(Cl)c1)Nc1nc2ccc([N+](=O)[O-])cc2s1`, the growth is 21.2%.
Take `Cn1cc(-c2nn3cc(-c4cccnc4)nc3s2)c2cc(F)ccc21`: the growth was 84.7%.
As for `COc1ccc(CCN2C(=O)/C(=C/c3nc(CO)cs3)SC2=S)cc1`, the growth is 91.7%.
With `C/C(=N\NC(=S)Nc1ccc(Br)cc1)c1cc2ccccc2oc1=O`, the growth was 35.2%.
Still for that read-out and setting: the figure for `O=C1[C@H]2Cc3c([nH]c4ccccc34)[C@@H](c3ccc(Cl)cc3)N2C(=O)CN1C1CCN(Cc2c(Cl)cccc2Cl)CC1` is 94.2%; for `O=C1[C@H]2Cc3c([nH]c4ccccc34)[C@@H](c3c(Cl)cccc3Cl)N2C(=O)CN1C1CCN(Cc2ccccc2)CC1` it is 89.6%; for `Oc1ccccc1-c1nnc(SCc2ccc(O)c3ncccc23)n1-c1ccccc1` it is 16.5%.
With `CC1=C2C(=C[C@@](C)(COS(N)(=O)=O)[C@@H]2O)C(=O)[C@](C)(O)C12CC2`, the growth was 72.4%.
On to `CC1(COc2ccc3ncc(C#Cc4cncc(C(=O)Nc5cc(C(C)(C)C)on5)c4)n3n2)COC1`, for which the growth was 60.9%.
The same measure, in the same setting: the figure for `NC(=S)N/N=C(/C=C/c1cn(-c2ccccc2)nc1-c1ccc(Cl)cc1)c1cc2ccccc2oc1=O` is 47.6%.
`O=C(/C=C1\C=CN(CCCCO)c2ccccc21)n1ccc2ccccc21`: the growth is 94.8%.
Turning to `Cc1cc(NS(=O)(=O)c2ccc(-c3cnc(C4CC4)o3)cc2)ccc1I`, the growth was 40.1%.
Take `Oc1ccc(CSc2nnc(-c3ccccc3)o2)c2cccnc12`: the growth is 17%.
For `CS(=O)(=O)c1ccc2c(c1)c1c(n2S(=O)(=O)c2ccc(Cl)cc2)CCCC1`, the growth was 30.1%.
